Tgondii IFNg – T. gondii growth inhibition with IFN-gamma, primary screen, cell-based. Toxoplasma gondii growth in IFN-gamma-treated host cells; hits give low values. activity change, negative = inhibition, % (no concentration beside the values). 69,000 compounds, 3.8% hits; in the data active = activity change below about -70%, passing the limit was not always enough;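 note: host cells are HeLa cells infected with Toxoplasma gondii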
Active calls of the source: *; i = inactive. The full list was thinned out, with hits kept by preference.

SMILES | Tgondii IFNg
CC(=O)N1CC[C@@H]2[C@H]1c1cc(-c3ccccc3)ccc1N[C@@H]2CO | 40.5
Cc1ccc(C2c3[nH]c4ccccc4c3CCN2C(=O)c2cccs2)cc1 (stereo not given) | -63.7
Cc1ccc(NC(=O)CSc2nnc(-c3ccncc3)n2-c2ccccc2)cc1 | -59.2
Cc1oc(-c2ccc(OC(C)C)cc2)nc1CSc1nc2c(=O)[nH]cnc2n1C | -33.1
CCS(=O)(=O)N1Cc2ccnn2CC(COc2cccnc2)C1 (stereo not given) | 10.8
O=C(c1ccc2[nH]c3c(c2c1)CCCC3)N1Cc2cnn(CCO)c2C1 | 22.2
CCC(=O)NCc1cccc(-c2ccc(OC)cc2OC)c1 | -1.1
COC(=O)c1c(C)noc1-c1ccc(Cl)cc1 | -27.6
Cc1ccc(NC(=O)c2ccc3c(c2)c(C)cn3C)c(-c2cc(C)[nH]n2)c1 | -48.5
CCn1ccc2cc(S(=O)(=O)N3CCC(C(=O)N4CCN(c5ncccn5)CC4)CC3)ccc21 | 24.9
CCOC(=O)c1c(NC(=O)CSc2ccccc2)sc(C)c1C | -32.6
CCOc1cc(C(=O)NCCc2csc(-c3ccc(C)cc3)n2)cc(OCC)c1OCC | 79.8
C[C@H](c1ccc(F)cc1CCCC(=O)O)N(c1cc(F)ccc1F)S(=O)(=O)c1ccc(Cl)cc1 | 2.4
CCCCCCOc1nsnc1C1=CCCN(C)C1 | -75.4*
COCC1CC2(CCN(C(=O)COc3ccccc3)CC2)CO1 (stereo not given) | -64.8
O=C(CN1C(=O)CCc2cc(Br)ccc21)Nc1cccc2c1CCCC2 | 164.0
Cc1oc(-c2ccccc2)nc1Cn1ccn2nc(-c3ccc4c(c3)OCO4)cc2c1=O | -15.2
c1ccc(-n2ncnc2-c2csc(-c3ccncc3)n2)cc1 | -92.8*
CCC(C)NC(=O)c1nc(Nc2cccc(C)c2)c2ccccc2n1 (stereo not given) | -50.5
COc1ccc(S(=O)(=O)Nc2ccc3c(c2)C(=O)N([C@H](C)CO)C[C@H](C)[C@@H](CN(C)S(=O)(=O)c2ccc(Cl)cc2)OCCCC[C@H](C)O3)cc1 | -113.0*
CCS(=O)(=O)N1CCOCC2(CC(CN3CCCC3)CO2)C1 (stereo not given) | -2.1
CCOc1cccc(C2c3[nH]c4ccccc4c3CCN2C(=O)c2ccc(F)cc2)c1 (stereo not given) | -98.2*
CN(C)CC1(O)CCCN(C(=O)c2cnc3ccccn3c2=O)CC1 (stereo not given) | 1.8
C[C@]12CCC(=O)C=C1[C@H](O)C[C@@H]1[C@@H]2[C@@H](O)C[C@@]2(C)[C@H]1CC[C@]2(O)C(=O)CO | 16.4
CN1[C@@H](C(=O)N2CCC(C(N)=O)CC2)C[C@@H](c2ccc(F)cc2)NS1(=O)=O | 16.1
SMILES | Tgondii IFNg
CN(C)C(c1ccccc1)c1ccccc1 | -12.0
CCn1nc(C(=O)N2CCCC(O)(CO)C2)cc1C (stereo not given) | 3.3
Cn1c2ccccc2c2n[nH]c(=O)nc21 | -105.2*
CCOC(=O)Nc1nc2ccccc2[nH]1 | 21.7
CC(=O)NC12CC3CC(C1)CC(C(=O)NC(C)CCc1ccc(F)cc1)(C3)C2 (stereo not given) | 7.9
Cc1nc2c(c(=O)[nH]1)CCN(C(=O)Cc1nc(C)sc1-c1ccccc1)C2 | -1.6
COc1ccc(-c2nnc(-c3nc(NCc4ccc(OC)cc4OC)c4ccccc4n3)o2)cc1 | 161.3
Nc1nc(=S)c2[nH]cnc2[nH]1 | -86.7*
CCCN(CCC)S(=O)(=O)c1ccc(C(=O)ON=C2C3CC4CC(C3)CC2C4)cc1 | -79.2*
c1ccc(-c2nncn2C2CCNCC2)cc1 | 3.6
COCCNC(=O)c1nc(Nc2cccc(C)c2)c2ccccc2n1 | -32.6
CN(C)CCN1Cc2nnn(C)c2C(COCc2ccccc2)C1 (stereo not given) | -3.1
CCN(CC)c1ncnc2c1cnn2CC(=O)NCc1cc(F)cc(F)c1 | 31.8
CCCNC(C)C(=O)Nc1ccccc1C (stereo not given) | -3.9
OC1CCN(c2ccnc(N3CCC(Oc4cccnc4)CC3)n2)C1 (stereo not given) | 3.6
CC(=O)Nc1cccc(NC(=O)C(=O)NCCc2sc(-c3ccc(Cl)cc3)nc2C)c1 | 271.0
Cn1cc(CN2CCCC3(COCCN(c4cccc(F)c4)C3)C2)cn1 (stereo not given) | -11.7
Cc1nonc1-c1csc(NC(=O)c2noc3c2CC(C(C)(C)C)CC3)n1 (stereo not given) | -11.7
CCN1C(=O)CCc2cc(NS(=O)(=O)c3cccc(F)c3)ccc21 | 194.1
C[C@@H]1CN([C@@H](C)CO)C(=O)c2cc(N(C)C)ccc2O[C@H]1CN(C)Cc1ccc(Oc2ccccc2)cc1 | 51.2
COc1ccc(NC(=O)c2c(O)c3cccnc3n(-c3ccc(F)cc3)c2=O)cc1F | 131.7
Cc1nc(-c2ccccc2)nc2c1CCN(c1cnccn1)CC2 | 65.9
O=C(N[C@H]1CCCNC1)c1cn(C/C=C/c2ccccc2)nn1 | -6.0
O=C(c1ccc(Nc2nccc(-c3cc4ccccc4s3)n2)cc1)N1CCC(N2CCCC2)CC1 | -70.6*
COc1cccc(-n2c(=O)c(C(=O)NCc3ccc(F)cc3)c(O)c3cccnc32)c1 | 16.4
SMILES | Tgondii IFNg
COC(=O)c1ccc(CN(C)Cc2cc(-c3ccncc3)no2)cc1 | -5.1
CSc1cccc(NC(=O)N2CCCCC2CCN2CCCC2=O)c1 (stereo not given) | 3.7
Cc1nc(CN(C)C(=O)c2ccc(C)c(NC(=O)C3CCCC3)c2)no1 | -1.0
OC(C#CC(O)(c1ccccc1)c1ccccc1)(c1ccccc1)c1ccccc1 | -93.4*
COc1ccc(C(=O)N(c2ccc(F)cc2)C2(C(=O)NCc3ccccc3)CCN(C(C)=O)CC2)cc1 | -4.5
Brc1cccc(-c2nc(-c3ccccc3)c3ccccn23)c1 | 46.2
Cc1cc(C)c(-c2cnc(-n3cnnc3)c(C)c2)c(C)c1 | -78.3*
CCOC(CN1CCN(CC(C)C(=O)c2ccccc2)CC1)c1ccccc1 (stereo not given) | -9.5
Cc1nc(-c2ccc(F)cc2)sc1CCNS(=O)(=O)c1ccccc1Cl | 48.1
O=C(Cn1ncc2c(N3CCCCCC3)ncnc21)Nc1ccc(OC(F)(F)F)cc1 | -98.0*
C=C(C)COc1ccc(C(=O)N2CCOCC2CCC)cc1 (stereo not given) | 6.5
COc1ccc(S(=O)(=O)Nc2ccc3c(c2)C(=O)N([C@@H](C)CO)C[C@@H](C)[C@H](CN(C)C(=O)Nc2c(C)noc2C)OCCCC[C@@H](C)O3)cc1 | 79.5
CCOC(=O)c1nc(Nc2cc(C)c(Cl)cc2OC)c2ccccc2n1 | -43.5
OCCCCn1cnc(-c2ccccc2)c1-c1ccc2cccc(Cl)c2n1 | -88.5*
O=C(Nc1ccc2c(c1)CN(Cc1ccccc1)C2)c1cnc(N2CCOCC2)nc1 | -95.5*
O=C(O)CCCn1cc(NC(=O)c2cc(F)c(F)cc2Cl)cn1 | -37.3
O=C(CC1=NC(c2ccccc2O)ON1)N1CCCC1 (stereo not given) | 11.8
Cc1ccc(C)c(NC(=O)N2CCC(c3nc(C(=O)N4CCOCC4)c(C)o3)CC2)c1 | 75.8
CCS(=O)(=O)N1CCN(c2ccc(Nc3ncc(C(N)=O)c(NC4CC4)n3)cc2)CC1 | -65.0
CC(C)=CCC/C(C)=C/COc1ccc2ccc(=O)oc2c1 | 18.6
NC(=S)NN=C1Cc2ccccc2C1 | 67.8
CCOc1cccc(C2c3[nH]c4ccccc4c3CCN2C(=O)c2cc3ccccc3[nH]2)c1 (stereo not given) | i
Cc1ccc(-c2nnc(-c3nc(NCCc4c(C)noc4C)c4ccccc4n3)o2)cc1 | -14.3
Cc1cc(C)n(C(C)CNC(=O)c2cc3n(n2)CCNC3)n1 (stereo not given) | 5.9
O=C(Nc1ccc(Cl)cc1)c1nc(Nc2ccccc2)c2ccccc2n1 | 96.2

High-throughput results as filed in PubChem.
